Calls of active or inactive are those of the source.
What was measured:
[1] = E. coli DRC41 culture turbidity changes, primary screen, E. coli filamentation inducer project, strain DRC41, OD650, 48 h (AID 1152);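 note: E. coli MC1000 strain DRC41 lacking acrAB efflux pump and sulA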; conditions: E. coli DRC41 (acrAB sulA), higher = more signal, called active from +8 up or from −8 down
[2] = small-molecule binders of probe aLefty1, primary screen, biochemical, small-molecule microarray, 635/667 nm fluorescence (AID 1153); conditions: higher = more signal;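 note: score merges spot fluorescence with signal-to-noise ratio from the scanned slide images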
[3] = PSAC antagonists in infected red cells, primary screen, cell-based, P. falciparum Indochina, OD700, 1 h (AID 1154); conditions: P. falciparum Indochina infected RBC osmotic lysis, higher = more signal, called active from +8 up or from −8 down
[4] = PSAC antagonists in infected red cells, primary screen, cell-based, P. falciparum Indochina, OD700, 2 h (AID 1155);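 note: lysis reports solute entry through the parasite surface anion channel PSAC; channel blockers reduce lysis of infected cells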; conditions: P. falciparum Indochina infected erythrocytes, osmotic lysis OD700; higher = more signal, called active from +8 up or from −8 down
[5] = osmotic lysis modulators in infected erythrocytes, primary screen, PSAC antagonist project, cell-based, P. falciparum Indochina, OD700, 3 h (AID 1156); conditions: higher = more signal, called active from +8 up or from −8 down
[6] = PSAC antagonists in infected red cells, primary screen, cell-based, P. falciparum Indochina, OD700, 18 h (AID 1157); conditions: P. falciparum Indochina infected erythrocytes, osmotic lysis OD700, 18 h; higher = more signal, called active from +8 up or from −8 down
[7] = modulators of S6 phosphorylation in cells, primary screen, cell-based, A549, cytoblot, luminescence, serum-stimulated (AID 1158); conditions: A549 phospho-S6 cytoblot, 5 h, higher = more signal;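 note: serum-stimulated A549 lung adenocarcinoma cells; signal is phosphorylated S6 detected by cytoblot immunostaining with HRP secondary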
[8] = target: NADPH oxidase 2 (Homo sapiens) (UniProt P04839); assay: NOX2-dependent H2O2 signal modulators, primary screen, NOX inhibitor project, cell-based, HEK293-NOX2, PMA-stimulated, Amplex Red fluorescence (AID 1159); conditions: 45 min, higher = more signal, called active from +8 up or from −8 down; note: test concentration not given here
Chain of NADPH oxidase 2 (Homo sapiens) (P04839 whole entry, looked up): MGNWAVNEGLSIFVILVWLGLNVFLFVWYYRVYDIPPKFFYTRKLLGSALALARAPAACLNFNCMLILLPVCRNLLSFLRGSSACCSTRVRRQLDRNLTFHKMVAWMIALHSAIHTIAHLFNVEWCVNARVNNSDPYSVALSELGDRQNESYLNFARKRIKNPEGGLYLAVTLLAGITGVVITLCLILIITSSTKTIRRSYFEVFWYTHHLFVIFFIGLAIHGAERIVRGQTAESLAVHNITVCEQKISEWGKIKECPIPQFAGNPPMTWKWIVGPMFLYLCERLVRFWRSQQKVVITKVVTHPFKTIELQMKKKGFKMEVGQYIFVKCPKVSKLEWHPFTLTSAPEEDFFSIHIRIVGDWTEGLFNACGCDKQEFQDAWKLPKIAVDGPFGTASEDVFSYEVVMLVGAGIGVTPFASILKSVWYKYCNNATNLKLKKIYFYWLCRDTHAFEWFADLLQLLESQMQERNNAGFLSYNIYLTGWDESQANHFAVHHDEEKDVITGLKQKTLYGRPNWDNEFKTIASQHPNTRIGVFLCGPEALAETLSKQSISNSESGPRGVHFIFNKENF

[9] = target: NADPH oxidase 4 (Homo sapiens) (UniProt Q9NPH5); assay: NOX4-dependent H2O2 signal modulators, primary screen, NOX inhibitor project, cell-based, HEK293-NOX4, tetracycline-induced, Amplex Red fluorescence (AID 1160); conditions: 45 min, higher = more signal, called active from +8 up or from −8 down
Chain of NADPH oxidase 4 (Homo sapiens) (Q9NPH5 whole entry, looked up): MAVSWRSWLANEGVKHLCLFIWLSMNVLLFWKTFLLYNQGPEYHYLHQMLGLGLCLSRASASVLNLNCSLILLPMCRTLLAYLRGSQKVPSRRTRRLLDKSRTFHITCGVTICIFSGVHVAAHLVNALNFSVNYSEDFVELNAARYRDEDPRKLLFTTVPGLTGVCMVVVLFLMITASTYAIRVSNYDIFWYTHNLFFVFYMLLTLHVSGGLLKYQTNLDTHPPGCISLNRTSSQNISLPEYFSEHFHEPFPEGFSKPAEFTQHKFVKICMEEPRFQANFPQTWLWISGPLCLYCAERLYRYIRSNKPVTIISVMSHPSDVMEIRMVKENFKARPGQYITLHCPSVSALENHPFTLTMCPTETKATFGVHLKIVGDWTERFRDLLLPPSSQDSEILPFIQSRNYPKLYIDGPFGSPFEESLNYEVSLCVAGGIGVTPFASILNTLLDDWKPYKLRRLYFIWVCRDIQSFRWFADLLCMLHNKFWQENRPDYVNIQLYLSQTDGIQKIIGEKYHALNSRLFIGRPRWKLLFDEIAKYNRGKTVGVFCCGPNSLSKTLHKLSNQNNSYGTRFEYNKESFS

[10] = target: NADPH oxidase 5 (Homo sapiens) (UniProt Q96PH1); assay: NOX5-dependent H2O2 signal modulators, primary screen, NOX inhibitor project, cell-based, HEK293-NOX5, Amplex Red fluorescence (AID 1161); conditions: HEK293-NOX5, ionomycin, 45 min, higher = more signal
Chain of NADPH oxidase 5 (Homo sapiens) (Q96PH1 whole entry, looked up): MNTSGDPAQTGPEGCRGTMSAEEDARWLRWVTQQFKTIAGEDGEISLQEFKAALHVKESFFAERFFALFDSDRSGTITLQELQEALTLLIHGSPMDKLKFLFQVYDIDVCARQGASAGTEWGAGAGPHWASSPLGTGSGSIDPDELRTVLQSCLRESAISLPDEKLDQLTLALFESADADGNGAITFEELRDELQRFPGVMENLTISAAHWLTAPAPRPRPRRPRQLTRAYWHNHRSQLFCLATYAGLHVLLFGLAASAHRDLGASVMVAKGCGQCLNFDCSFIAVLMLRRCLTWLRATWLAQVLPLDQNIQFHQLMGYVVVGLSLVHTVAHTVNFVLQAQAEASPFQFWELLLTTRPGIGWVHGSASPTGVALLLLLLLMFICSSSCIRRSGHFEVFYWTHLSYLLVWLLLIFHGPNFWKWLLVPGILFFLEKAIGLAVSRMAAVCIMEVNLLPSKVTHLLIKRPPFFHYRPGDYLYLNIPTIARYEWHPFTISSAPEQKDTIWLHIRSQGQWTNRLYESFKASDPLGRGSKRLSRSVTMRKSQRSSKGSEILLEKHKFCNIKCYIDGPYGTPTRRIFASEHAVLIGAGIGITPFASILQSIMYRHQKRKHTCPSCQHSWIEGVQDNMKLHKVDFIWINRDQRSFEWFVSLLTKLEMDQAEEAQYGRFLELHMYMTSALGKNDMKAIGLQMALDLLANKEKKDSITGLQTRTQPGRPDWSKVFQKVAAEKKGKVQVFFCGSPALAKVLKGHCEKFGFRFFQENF

[11] = A549 cell viability effects, profiling panel, calcein-AM fluorescence, 48 h, basal (AID 1162); conditions: higher = more signal; note: test concentration not given here
[12] = adipocyte viability effects, profiling panel, cell-based, 3T3-L1 adipocytes, calcein-AM fluorescence, 48 h, basal (AID 1163); conditions: 3T3-L1 adipocytes viability, higher = more signal; note: test concentration not given here
[13] = HepG2 cell viability effects, profiling panel, calcein-AM fluorescence, 48 h, basal (AID 1164); conditions: higher = more signal; note: test concentration not given here
[14] = MM1S cell viability effects, profiling panel, calcein-AM fluorescence, 48 h, basal (AID 1165); conditions: higher = more signal;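 note: viability of MM1S multiple myeloma cells under basal unstimulated conditions; test concentration not given here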
[15] = basal RPMI8226 viability, no added stimulus, profiling panel, cell-based, calcein-AM fluorescence, 48 h, PK04 Diversity Set (AID 1166); conditions: RPMI8226 myeloma viability, higher = more signal;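 note: cells grown under basal conditions without added stimulus; test concentration not given here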
[16] = basal HepG2 mitochondrial membrane potential changes, profiling panel, cell-based, JC-1 fluorescence, 24 h, 100 nL compound (AID 1167); conditions: higher = more signal; note: test concentration not given here
[17] = basal 3T3-L1 adipocyte mitochondrial potential changes, profiling panel, cell-based, JC-1 fluorescence, 3T3-L1 adipocytes, 24 h, 100 nL compound (AID 1168); conditions: JC-1 mitochondrial fluorescence, higher = more signal, called active from +8 up or from −8 down; note: test concentration not given here
[18] = basal RPMI8226 mitochondrial membrane potential changes, profiling panel, cell-based, JC-1 fluorescence, 24 h, 100 nL compound (AID 1169); conditions: RPMI8226 myeloma, JC-1 mitochondrial potential fluorescence, higher = more signal; note: test concentration not given here
[19] = basal MM1S mitochondrial membrane potential changes, profiling panel, cell-based, JC-1 fluorescence, 24 h, 100 nL compound (AID 1170); conditions: higher = more signal; note: test concentration not given here
[20] = A549 lung cancer cell viability effects, profiling panel, resazurin fluorescence, 24 h, PK04 Diversity Set (AID 1171); conditions: higher = more signal, called active from +8 up or from −8 down; note: test concentration not given here

| SMILES | z-score [1] | composite z-score [2] | z-score [3] | z-score [4] | z-score [5] | z-score [6] | z-score [7] | z-score [8] | z-score [9] | z-score [10] | z-score [11] | z-score [12] | z-score [13] | z-score [14] | z-score [15] | z-score [16] | z-score [17] | z-score [18] | z-score [19] | z-score [20] |
| --- | --- | --- | --- | --- | --- | --- | --- | --- | --- | --- | --- | --- | --- | --- | --- | --- | --- | --- | --- | --- |
| COc1ccc(C(=O)Nc2ccc(CN3C(=O)[C@@]4(O[C@@H](CC(=O)N5CCC[C@H]5CO)[C@H]([Si](C)(C)c5ccc(OC)cc5)[C@H]4C)c4ccccc43)cc2)cc1 | 0.482 (inactive) | 0.138 | 5.52 (inactive) | 1.06 (inactive) | 0.146 (inactive) | 0.77 (inactive) | 0.363 | 1.21 (inactive) | 1.23 (inactive) | 4.5 | 0.571 | 0.0638 | 0.269 | -2.5 | -3.93 | 3.78 | 0.926 (inactive) | -1.09 | -0.447 | 0.336 (inactive) |
| C=CC[C@@]1(C(=O)NCc2ccccc2)N=C(c2ccc(OCCCO)cc2)O[C@@H]1c1ccccc1N=[N+]=[N-] | -0.304 (inactive) | 0.869 | 33.3 (active) | 31.1 (active) | 3.73 (inactive) | 8.16 (active) | -0.126 | -1.88 (inactive) | 1.29 (inactive) | -0.965 | -0.586 | 0.117 | 0.317 | -1.48 | -1.26 | -0.827 | 0.693 (inactive) | -1 | -0.85 | -0.307 (inactive) |
| CC(=O)NCCCC[C@@H]1NC(=O)[C@@H]2C[C@H](C(=O)NCCCCCCNC(=O)CS)[C@H](c3cccc(OCCO)c3)N2C1=O | -0.493 (inactive) | -0.0334 | 3.47 (inactive) | 0.642 (inactive) | 0.0299 (inactive) | 0.351 (inactive) | 0.468 | 1.55 (inactive) | 0.157 (inactive) | 0.303 | 0.0596 | -0.834 | 0.282 | 0.211 | 0.132 | -0.387 | 0.0104 (inactive) | -0.811 | -0.333 | -0.435 (inactive) |
| C=C(COC)/C(=C/C[C@@H](OC(C)=O)c1ccc(CO)o1)c1cnc2ccccc2c1 | 0.876 (inactive) | 0.233 | 4.44 (inactive) | 0.759 (inactive) | 1.56 (inactive) | 0.307 (inactive) | 0.0933 | 0.299 (inactive) | -2.98 (inactive) | -1.25 | -0.11 | 0.523 | -0.856 | 0.0139 | -0.672 | -0.733 | -0.306 (inactive) | -0.33 | 1.33 | -0.874 (inactive) |
| C=CCC(OC(C)=O)[C@@H]1[C@@H](N(Cc2cccc3ccccc23)C(=O)c2ccc(-c3ccccc3)cc2)c2cc(OCCCO)ccc2N1C(=O)Cc1ccc(OC)cc1 (stereo not given in full) | 0.571 (inactive) | -0.277 | 0.177 (inactive) | -0.172 (inactive) | -1.02 (inactive) | 0.0144 (inactive) | 0.904 | -1.6 (inactive) | 0.32 (inactive) | 0.0661 | 1.29 | 1.66 | 0.68 | -0.169 | 0.516 | 2.05 | 0.324 (inactive) | -0.217 | -0.179 | 1.54 (inactive) |
| CC(C)[C@@H](CO)NC(=O)[C@H]1[C@@H](c2ccccc2)N(c2ccccc2)O[C@@H]1C | 1.6 (inactive) | -0.151 | 0.785 (inactive) | -0.0799 (inactive) | -0.466 (inactive) | -0.0146 (inactive) | 0.444 | -0.982 (inactive) | 0.366 (inactive) | 0.153 | 0.407 | -0.159 | 0.319 | 0.714 | 0.285 | 0.324 | 0.392 (inactive) | 0.354 | -1.11 | 0.959 (inactive) |
| CCOC(=O)[C@H]1C/C=C/C[C@H](C(=O)OCC)C(=O)O[C@H]2[C@@H](OC)O[C@H](CO)[C@@H](OC(=O)Nc3ccc(C#N)cc3)[C@@H]2OC1=O | 3.06 (inactive) | -0.364 | 12.3 (active) | 2.33 (inactive) | -0.906 (inactive) | 1.13 (inactive) | 2.47 | -0.311 (inactive) | 0.2 (inactive) | 1.4 | -2.47 | 1.37 | -4.91 | -3.15 | -4.11 | -2.79 | 1.14 (inactive) | -0.975 | -2.11 | -4.98 (inactive) |
| [N-]=[N+]=NCc1ccccc1C[C@@]1(C(=O)NCC(O)CO)N=C(c2ccc(OCCCO)cc2)O[C@@H]1c1ccccc1N=[N+]=[N-] (stereo not given in full) | 0.458 (inactive) | 0.668 | 30.8 (active) | 28.7 (active) | 1.29 (inactive) | 7.41 (inactive) | 0.345 | -0.00841 (inactive) | 1.21 (inactive) | 0.427 | -2.46 | 0.223 | -1.75 | -2.92 | -3.45 | -0.158 | -0.731 (inactive) | -1.19 | -0.999 | -3.5 (inactive) |
| O=C1c2ccccc2[C@](Cc2ccccc2I)(C(=O)NC2CC2)[C@H](c2ccc(CO)cc2)N1Cc1ccccc1 | -0.102 (inactive) | 0.284 | 5.07 (inactive) | 0.602 (inactive) | 1.67 (inactive) | 0.181 (inactive) | -0.132 | -0.163 (inactive) | -0.127 (inactive) | -0.768 | 0.465 | -0.241 | -0.236 | -0.349 | -0.253 | 0.478 | 0.174 (inactive) | -0.679 | 0.00466 | 1.47 (inactive) |
